What follows are sequences tested on VDR:RXRa (NR concentration 270 nM, RXRa partner concentration 90 nM) (assay: PBM binding z-score (relative to random genomic background probes); higher = stronger binding; sequences stand for … in GC…GCGATTGACAGCGTAGAATGAAGG).
Procedure: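 Protein-binding microarray (Agilent 4x180K custom design, double-stranded 60-nt probes: 5' GC cap, 34-nt variable region, 24-nt constant primer region; full probe sequence given). Purified or IVT nuclear receptor:RXRα heterodimers (3:1 NR:RXRα, mostly 270:90 nM) or homodimers were incubated for 1 h in PBS with 2% milk and no ligand, then detected with Alexa488 antibodies. Fluorescence from o1-orientation probes (~5 replicates averaged) was converted to z-scores against 500 random hg19 background probes. Variable regions are seed direct-repeat (DR0–DR5) sites, all their single-nucleotide variants and half-site ablations.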

Sequence | PBM binding z-score
CGTGCAAGGTCAAGGTCAGTGAAAGAGACTCGAA | 4.83
TTACCAAGGTGAAGCTCGTTGATCCCTCTGTAGA | -0.103
AGAATGCGGTTAAGATCAGGGAAACAGAATACAT | -0.269
AGAATGAGGTTATTAAGATCAGGGAATTGCGGTC | 2.62
CCTAGCAGGCCAGGGTCGCTCAAGCATTTCGCTT | 0.8
TCTATTAGTTGCTTAGGGCAACCGAAACAGCGGA | 0.49
CCTCGGAGGACAACAGGAGGTCAGAGGTGCCAGA | 2.28
ACAGACAGGTGATGAATGTAACTCAGGCTATCAT | -0.0862
CGAACCAGGTCAGAACAGGACAGTGAAGGATGAT | 1.44
AATACAGGGTCACTAGGCCAGAGGAGGTACGAAT | 4.09
TCTTGTAGATCAAAGGTTTAGAAAGCCGAAGCCT | 0.314
TGTACAGGGTCAAAGGCCAGAGTACGAATGTCGA | 4.59
ATCGAAAAGTCGTGAGGTGAGTATACAGAAAGGC | -0.173
GCTCGCAGGCCATTTGGGTCACTCAATGACGGGC | 0.783
AGGACGAGGGCAATGAGTTGATAGCACGGGTGGC | 5.11
ATACCAAGGTGATCGTGAGGTCTTTGATACTAAC | 0.526
CGAACTAGGTCAGAAAAGGACAGTGAAGGATGAT | 0.459
CCTATTAGTTGTCCATAAGGGCAACCGAAGCTCG | 0.958
AGTCAAAGTGCAGGACGAGGTAACGTAAAGCACG | -0.0485
TCTTGTAGATCAGCAGGTTGAGAAAGCTGGCCAA | 0.543

Sequence | PBM binding z-score
TCTTGTAGATCAAGAGGAGGTTAAGAAAGATCGA | 0.632
CCTCAAAGTTCAAGGTAACGTAACAGAAAGCAGC | 4.07
CAGCCTAGGTCAGGGCCAGTATCGGAGGAACGTT | -0.0138
CAAACTAGGTCAAGAAGTCAAAGTCCGCTTCCCG | 1.93
CCTATTAGTTGACCATAAGAGCAACCGAAGCTCG | 1.06
ACTATTAGTTGACTTAGGGCAACCGATACGACGC | 0.152
CAAACTAGGTCAAAAGTCAAAGTCGAGCCAACCA | 2.46
TCGAGTAGGTTAGTCGGGGCTTTCAGCCAACATA | -0.0861
ACTTACGGGTCAACTAGGTTATAGCACGCGTATA | 5.88
CCAGACAGGTGAGAAGGTAACTCAACCTCGATTA | 0.0485
TCTTGTAGATCCACAGGAGGTTAAGAAAGATCGA | 0.74
TCATATAGGTAATACAGATGAAAGTCGGCATCTA | 0.886
TGGAGTAGGTTACCAATGGGGCATTCAGCTTTCT | 0.293
GATACAGGGTCAGCTATAGGCCAGAGTATGGAAA | 2.46
AGAAGGAGGTTATTAAGATCAGGGAATTGCGGTC | 1.89
CCTAGCAGGCAAATCTGGGTCACTCAAGGCTTGA | 0.335
CCTACTGGGCCAAGGTAATTGATCAGTCAAAGCA | -0.552
CGAACTAGGTCATTGACAGGGCAGTGAATAGTAA | 2.15
CGTCCAAGGTCATAGGAGATCAGTGAAGACAGAT | 4.3
GCTGCTAGGTCAACTAATGGTCAGCTAAAGCTCG | 1.35
